# Screening results (PubChem)
# TWEAK-Fn14 inh: inhibitors of TWEAK-Fn14 signaling, primary screen, luciferase reporter cells, uHTS. hit rate 2% among 360,000. TWEAK-stimulated Fn14 reporter cells, luciferase luminescence, 8 h. inhibition, % at 10 µM; in the data active = inhibition above about 50%
# HSP90 refold inh: HSP90 inhibitors, primary screen, cell lysate, luminescence; Heat shock protein HSP 90 (rabbit reticulocyte lysate; luciferase refolding); Rabbit reticulocyte lysate, luciferase refolding luminescence, 3 h; inhibition, % at 5.6 µM; hit rate 0.91% among 290,000;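 active = inhibition above the screen-wide mean plus 3 SD, computed separately per campaign, cut at about 16% in these data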;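 also: 0% = DMSO wells and 100% = 60 µM geldanamycin wells; inhibitors lower the luminescence because luciferase stays unfolded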
# TROY NFkB inh: inhibitors of TROY-driven NF-kB signaling, primary screen, Q293 LMP1-TROYcd cells, NF-kB luciferase, uHTS. Q293 LMP1-TROYcd NF-kB luciferase reporter, 4 h. inhibition, % at 10 µM. hit rate 0.98% among 360,000. AID 1347056, 2019;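 active = compounds whose plate-normalised and pattern-corrected inhibition of the luciferase reporter signal at the single screening dose is 50% or more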
# LGR2 antag: inhibitors of bursicon-induced LGR2 CRE-luciferase signal, primary screen, cell-based, HEK293, CRE-luciferase reporter, bursicon stimulation; inhibition, % at 9.99 µM; AID 720647, 2013; hit rate 0.35% among 380,000; bursicon-stimulated, 4 h; Drosophila bursicon receptor LGR2 (rickets);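 active = drop in luminescence signal, shown as inhibition above about 50% in the replicate tests, limit read from the data, passing the limit was not always enough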;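 also: agonist challenge used bursicon conditioned medium at about half maximal strength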
# Numbers without * were called inactive; . = not tested or not shown. This is a sample that favours compounds with a hit; in the whole collection about 2.2% have one here.
SMILES,TWEAK-Fn14 inh,HSP90 refold inh,TROY NFkB inh,LGR2 antag
CC(=O)c1cccc(Nc2nc(-c3sc(C)nc3C)cs2)c1,31.0,-1.8,21.4,.
COCCCNc1ccn2nc(-c3ccccc3)cc2n1,71.9*,.,39.5,72.1*
Cc1ccc(C(=O)Nc2ccccc2C(=O)NCc2ccco2)cc1S(=O)(=O)N1CCCCC1,51.7*,-2.1,-27.3,.
Cc1csc(SCC(=O)c2c(N)n(CC(C)C)c(=O)n(C)c2=O)n1,51.8*,2.8,21.4,-4.6
COc1ccc(-c2ccc3c(c2)O[C@@H](CN(C)CC2CC2)[C@@H](C)CN([C@H](C)CO)S3(=O)=O)cc1,.,.,.,-2.8
CCSc1nnc(NC(=O)c2cccc(S(=O)(=O)N(C)c3ccccc3)c2)s1,0.3,0.2,1.4,2.7
Cc1ccc(S(=O)(=O)N(C)C[C@@H]2OCCCC[C@H](C)Oc3ccc(NC(=O)NC4CCCCC4)cc3C(=O)N([C@H](C)CO)C[C@H]2C)cc1,.,.,.,5.3
CCCN1CCC2(CC1)CN(Cc1ccccc1OC)[C@H](CO)c1c2c2ccc(OC)cc2n1C,.,.,.,-5.9
Oc1[nH]c2ccc(Br)cc2c1N=NC(=S)Nc1ccc(F)cc1,62.9*,0.6,-3.4,1.1
CCN(CC)S(=O)(=O)c1ccc(/C=C/C(=O)Nc2ccc(F)cc2F)cc1,75.9*,-3.7,3.1,-6.8
NNC(=O)c1[nH]c2ccc([N+](=O)[O-])cc2c1-c1ccccc1,-6.7,3.6,22.0,6.6
C[C@H]1CN([C@@H](C)CO)C(=O)Cc2cc(NC(=O)Nc3ccc(C(F)(F)F)cc3)ccc2O[C@@H]1CN(C)Cc1ccc(-c2ccccc2)cc1,.,.,.,17.4
CN(C)c1ccc(N/C=C/C(=O)c2ccco2)cc1,86.3*,8.8,-14.1,.
CCNC(=O)C[C@H]1CC[C@@H]2[C@H](COC[C@@H](O)CN2C(=O)c2cc(Cl)cc(Cl)c2)O1,.,.,.,13.2
COCC#Cc1cnc2c(c1)C(=O)N([C@@H](C)CO)C[C@H](C)[C@@H](CN(C)C(C)=O)O2,.,.,.,4.0
CCOc1cc2[nH]c(=O)n(CCCN3CCN(c4ccc(OC)cc4)CC3)c(=O)c2cc1OCC,87.1*,0.2,2.8,-12.5
Cc1noc(C)c1NC(=O)Nc1ccc2c(c1)C(=O)N([C@@H](C)CO)C[C@@H](C)[C@@H](CN(C)S(=O)(=O)c1ccccc1)OCCCC[C@H](C)O2,.,.,.,-10.5
CC(=O)Oc1ccc(-c2ccc(C(=O)NCCc3ccc(S(N)(=O)=O)cc3)cc2)cc1,-3.9,3.5,-9.4,-6.7
COc1cccc(N2CCN(C(C)C(=O)NC34CC5CC(CC(C5)C3)C4)CC2)c1 (stereo not drawn),90.0*,-1.8,3.9,5.1
C[C@H](CO)N1C[C@H](C)[C@@H](CN(C)Cc2ccccc2)Oc2ncc(/C=C/c3ccccc3)cc2C1=O,.,.,.,18.6
O=C(Nc1cccc(S(=O)(=O)N2CCCCC2)c1)c1ccccc1NS(=O)(=O)c1ccc(F)cc1,58.0*,-3.9,54.1*,21.9
C[C@H](CO)N1C[C@H](C)[C@H](CN(C)Cc2ccncc2)Oc2c(NC(=O)C3CCOCC3)cccc2C1=O,.,.,.,5.0
Cc1[nH]nc(NCCO)c1[N+](=O)[O-],9.8,-7.5,-1.1,13.2
O=C(C[C@@H]1C[C@H]2c3cc(NC(=O)C4CCC4)ccc3O[C@H]2[C@H](CO)O1)NCc1cccnc1,.,.,.,-20.5
Cc1sc2ncnc(N3CCC(C(=O)Nc4ccc(Br)cc4Br)CC3)c2c1C,33.0,.,56.0*,-2.8
SMILES,TWEAK-Fn14 inh,HSP90 refold inh,TROY NFkB inh,LGR2 antag
O=C(/C=C/Nc1ccc(Br)cc1F)c1ccco1,63.3*,10.2,17.7,88.7*
Cc1ccccc1C1NC(=O)c2ccccc2O1 (stereo not drawn),87.6*,1.0,-7.9,14.2
CN1C(=O)C(=O)/C(=C(/O)c2ccc(Br)cc2)C1c1ccc(Cl)cc1 (stereo not drawn),94.8*,2.6,-9.8,0.5
Cc1cccc(/C=N/NC(=O)c2ccccc2OCc2cccc(Br)c2)n1,76.5*,6.2,19.6,9.1
CCOC(=O)C1CCCN(c2ncnc3c2cnn3-c2ccc(Cl)cc2)C1 (stereo not drawn),63.1*,2.9,42.9,-35.5
Nc1ncnc(N2CCc3ccccc32)c1[N+](=O)[O-],84.1*,-1.2,61.0*,14.7
COc1ccc(C(=S)N2CCCCC2)cc1Br,-12.9,2.5,2.6,.
O=C(C[C@@H]1C[C@@H]2c3cc(NC(=O)Nc4ccc(C(F)(F)F)cc4)ccc3O[C@@H]2[C@@H](CO)O1)NC1CCCCC1,.,.,.,1.2
Cc1ccccc1NCc1ccc(O)c2ncccc12,58.8*,-1.4,20.6,13.7
CCOc1ccc(NC(=S)Nc2cccc3ccccc23)cc1,67.5*,14.2,30.6,-48.5
COc1ccc(-n2cnc3scc(-c4ccccc4)c3c2=O)cc1,-3.9,1.9,10.3,-6.5
O=C(C[C@H]1CC[C@@H]2[C@H](COC[C@H](O)CN2S(=O)(=O)c2cccc(F)c2)O1)NC1CCC1,.,.,.,-0.5
Cc1c(Cl)cccc1NC(=S)N=Nc1c(O)n(CN2CCOCC2)c2ccccc12,104.7*,3.5,32.6,.
Cc1ccc(S(=O)(=O)N2CCCCC2)cc1NC(=O)CCc1nc2ccccc2c(=O)[nH]1,-12.3,.,11.7,2.2
O=C(N=c1nc2ccccn2s1)c1ccccc1,94.9*,.,58.8*,.
CC(=O)Nc1cccc(C(=O)/C=C/c2ccc(C)cc2)c1,70.7*,12.7,-3.5,.
CCn1c(=Nc2ccc(N3CCOCC3)cc2)ccc2ccccc21,-6.7,2.8,3.3,.
COc1ccc(C2c3[nH]c4ccccc4c3C[C@H]3C(=O)N(c4ccccc4C(=O)N4CCC(C(=O)O)CC4)C(=O)N23)cc1 (stereo partly drawn),1.7,-0.2,-4.5,-3.7
C[C@@H]1CCCCO[C@@H](CN(C)Cc2ccccc2)[C@H](C)CN([C@H](C)CO)C(=O)c2cc(NC(=O)NC3CCCCC3)ccc2O1,.,.,.,2.5
O=C(Nc1ccc2c(c1)OCCO2)c1ccc(Br)cc1,19.5,8.1,-23.8,-35.7
COc1ccc(CS(=O)(=O)/C(Cl)=C(/Cl)C(=O)Nc2ccc(OC)nc2)cc1,99.5*,6.0,80.1*,.
CNc1cc(-n2nc(C)cc2-c2ccccc2)ncn1,6.0,-0.8,14.2,.
O=C1c2ccccc2OC2(C=Cc3ccccc3O2)N1Cc1ccccc1 (stereo not drawn),76.0*,-0.5,.,13.2
CN(C)S(=O)(=O)c1cccc(NC(=S)Nc2cccc3cnccc23)c1,72.8*,12.4,43.5,19.0
COc1ccc(C(c2c(NC(=O)c3ccco3)sc(C)c2C)N2CCOCC2)cc1 (stereo not drawn),82.6*,.,51.5*,8.4
C[C@H]1CCCCO[C@H](CN(C)C(=O)Nc2ccc(C(F)(F)F)cc2)[C@@H](C)CN([C@@H](C)CO)C(=O)c2cc(NC(=O)Nc3cccc4ccccc34)ccc2O1,.,.,.,1.4
Cc1noc(C)c1S(=O)(=O)Nc1cccc2c1O[C@@H](CN(C)C(=O)NC1CCCCC1)[C@@H](C)CN([C@@H](C)CO)C2=O,.,.,.,-11.7
O=C(NCCCN1CCOCC1)/C(=C/c1ccc(-c2cccc([N+](=O)[O-])c2)o1)NC(=O)c1ccccc1,-23.8,.,-10.2,-7.4
